Screening results (PubChem BioAssay)
hcDAF12 agonist = activates DAF-12 receptor from parasite H. contortus; activation, % at 6.8 µM; 1.4% of 370,000 active; HEK293 hcDAF-12 lit1-tk-luc reporter, luminescence; 0% DMSO, 100% Δ7-dafachronic acid;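 active means activation above the mean of all tested compounds plus 3 SD, cut at about 5.5% in these data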
DAX1 inh-1 = inhibitors of DAX1 repression of SF-1 activated StAR promoter. AID 652010. 1.1% of 370,000 active. inhibition, % at 6.8 µM. HEK293T StAR-luciferase reporter, SF-1/DAX-1 repression relief;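 active means inhibition above the mean over all tested compounds plus 3 SD, cut at about 3.6% in these data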;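 further: higher inhibition means more luminescence from relief of DAX-1 repression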
ssDAF12 agonist = activates DAF-12 receptor from parasite S. stercoralis; HEK293 ssDAF-12/GRIP1 lit1-tk-luc reporter, luminescence; % of 3 µM dafachronic acid response; activation, % at 6.8 µM; 1% of 370,000 active; AID 652126;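 active means activation above the mean over all tested compounds plus 3 SD, cut at about 0.9% in these data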
DAX1 inh-2 = NR0B1 (DAX1) inhibition; P51843; HEK293 Gal4-DAX1 luciferase reporter, luminescence; inhibition, % at 6.75 µM; 0.99% of 340,000 active;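 active means inhibition above the mean over all tested compounds plus 3 SD, cut at about 4.2% in these data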;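 further: inhibition shows as a rise in luminescence from relieved DAX1 repression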
hgDAF-12 ag = agonists of H. glycines DAF-12 nuclear receptor. HEK293 GAL4-hgDAF12 UAS-luciferase reporter, agonist luminescence; normalized to butyrate control. 1.8% of 370,000 active. activation, % at 6.8 µM. AID 687014;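 active means activation above a cutoff set at the mean of all screened compounds plus 3 SD, cut at about 10% in these data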
LXRb hcDAF ctr = counter-screen for hcDAF-12 agonists: agonists of human LXR-beta | AID 743027 | 3,400 tested, under 10 active | HEK293 Gal4-LXR tk-luc reporter, luminescence, 24 h; normalized: DMSO 0%, positive control 100% | shares compounds with hcDAF12 agonist | activation, % at 6.8 µM;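 active means mean percent activation of the reporter above a cutoff set as the average over tested compounds plus their standard deviation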
Target sequence (P55055 whole entry, looked up, the tested form may be a part): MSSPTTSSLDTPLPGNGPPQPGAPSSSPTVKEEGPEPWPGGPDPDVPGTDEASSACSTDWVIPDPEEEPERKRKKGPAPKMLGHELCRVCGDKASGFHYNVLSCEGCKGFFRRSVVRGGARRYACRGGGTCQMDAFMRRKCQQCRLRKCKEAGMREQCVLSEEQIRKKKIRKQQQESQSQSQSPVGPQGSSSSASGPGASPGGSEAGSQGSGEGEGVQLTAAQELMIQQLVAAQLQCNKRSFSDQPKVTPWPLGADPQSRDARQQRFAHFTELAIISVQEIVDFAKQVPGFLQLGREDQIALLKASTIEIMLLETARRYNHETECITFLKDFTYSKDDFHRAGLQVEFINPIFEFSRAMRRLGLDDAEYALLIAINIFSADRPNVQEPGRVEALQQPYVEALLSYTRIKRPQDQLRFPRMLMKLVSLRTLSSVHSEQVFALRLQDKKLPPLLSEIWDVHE
hcDAF12 conf = confirmation of H. contortus DAF-12 agonists. shares compounds with hcDAF12 agonist. HEK293 hcDAF-12 lit1-tk-luc reporter, luminescence; % of Δ7-dafachronic acid response. activation, % at 6.8 µM. 61% of 3,400 active. AID 743032;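 active means mean activation across triplicate tests above the threshold derived from the earlier primary screen, cut at about 5.5% in these data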
A number is an active result; . = inactive; / = no result shown. Most compounds without a hit are left out; they make up all but 4.1% or so of the library.

SMILES	hcDAF12 agonist	DAX1 inh-1	ssDAF12 agonist	DAX1 inh-2	hgDAF-12 ag	LXRb hcDAF ctr	hcDAF12 conf
O=C1c2ccccc2C(=O)C1c1nccc2ccccc12	27	.	4.0	.	18	.	24
CC(C)Cn1nc(NC(=O)c2ccco2)c2cc3ccccc3nc21	.	.	.	.	.	/	/
O=C(Nc1ccc2c(c1)OCO2)N1CCC(c2nc3ccc(Cl)cc3[nH]2)CC1	.	.	.	/	.	/	/
O=C(O)CSc1c[nH]c2ccccc12	.	.	.	.	.	/	/
CCN(CC)CCCNC(=O)c1cc2c(-c3ccc(Cl)cc3)nn(C)c2s1	6.6	.	.	5.5	.	.	6.7
Cc1ccc(O)c(N=CC2=C(O)c3ccccc3C2=O)c1	6.8	.	.	.	.	.	.
S=c1[nH]nc(-c2cc3c(s2)-c2ccccc2CC3)o1	.	.	.	.	.	/	/
Cc1ccc(Cn2c(=O)n(Cc3ccc(C(=O)NCC4COC4)cc3)c(=O)c3ccccc32)cc1	.	.	.	/	.	/	/
NC(=O)c1ccc(CSc2nc3ccccc3s2)cc1	8.1	.	.	.	.	.	.
COc1ccc(OCc2cc(C(=O)N(Cc3nccn3C)C(C)C)no2)c2ccccc12	7.3	.	.	.	.	.	6.9
Cc1ccc(C2Nc3ccccc3-c3nc4ccccc4n32)o1 (centres undefined)	6.7	.	.	.	12.4	.	.
O=c1cc[nH]c2c(Cl)cccc12	7.2	.	.	.	.	.	5.7
c1ccc(-n2nnc3c(N4CCOCC4)ncnc32)cc1	7.2	.	.	.	.	.	6.3
CSCCC(NC(=O)c1ccco1)C(=O)NCC1CCCO1 (centres undefined)	.	.	.	.	.	/	/
COc1ccc(Cl)cc1C(=O)NCC(c1ccco1)N(C)C (centres undefined)	7.3	.	.	.	.	.	.
CN(C(=O)c1ccco1)c1nnc(-c2ccc(F)cc2)s1	.	.	.	.	.	/	/
Cc1ccc(/C=C/C(=O)Nc2ncc(C)s2)o1	7.2	.	.	.	.	.	.
COc1ccc(-n2cnc3ccccc32)cc1	.	.	.	.	.	/	/
c1ccc(-c2ccc(OCCCNC3CCCC3)cc2)cc1	.	.	.	/	.	/	/
COC(=O)c1ccccc1NC(=S)NC(=O)c1ccc(C)cc1	7.4	.	.	.	.	.	.
CSc1cccc(NC(=O)Cn2cccc2)c1	.	.	.	.	.	/	/
CCN1CCN(C(=O)C2=CC(c3ccc(OC)cc3)=NS(=O)(=O)N2C)CC1	.	.	.	.	.	/	/
COC(=O)[C@]12C[C@H](CC(=O)N3CCSCC3)C(=O)N(Cc3ccco3)C1=C[C@H](C(C)C)O[C@@H]2C1CC1	.	.	.	/	.	/	/
COCCCNC(=O)C(=O)C1C(=O)Nc2ccccc21 (centres undefined)	11	.	.	.	.	.	.
O=C(O)Cc1sc(Nc2cccc3ccccc23)nc1-c1ccc(Cl)cc1	6.7	.	.	.	.	.	.
SMILES	hcDAF12 agonist	DAX1 inh-1	ssDAF12 agonist	DAX1 inh-2	hgDAF-12 ag	LXRb hcDAF ctr	hcDAF12 conf
COc1ccc(Cl)cc1S(=O)(=O)N1CCN=C1C	12	.	1.6	.	.	.	.
N#C/C(=C\c1ccc[nH]1)C(=O)c1ccccc1	.	.	.	.	.	/	/
CCN(CC)CCn1c(NC(=O)c2ccc(C)cc2)nc2ccccc21	10.7	.	1.0	.	.	.	.
COc1cccc(/C=N/NC(=O)c2ccoc2C)c1	7.2	.	.	.	11.2	.	.
NCCNc1ccc(C(=O)N2c3ccccc3Sc3ccccc32)cc1[N+](=O)[O-]	.	.	.	.	.	/	/
Cc1ccc(/C=C/c2nnc(-c3ccccc3)o2)cc1	7.3	.	1.7	.	.	.	.
